# From PubChem
# M1 ag = human M1 muscarinic receptor agonism. P11229. CHO-K1 hM1, Fluo-8 calcium fluorescence, agonist mode; 0% DMSO, 100% acetylcholine EC100. activation, % at 3 µM. hit rate 0.33% among 360,000. AID 588814;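 active = activation above the run's mean compound activation plus 3 SD, cut at about 16% in these data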;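 also: peak over basal fluorescence ratio within a 140 s kinetic read after compound addition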
# Target sequence (P11229 whole entry, looked up): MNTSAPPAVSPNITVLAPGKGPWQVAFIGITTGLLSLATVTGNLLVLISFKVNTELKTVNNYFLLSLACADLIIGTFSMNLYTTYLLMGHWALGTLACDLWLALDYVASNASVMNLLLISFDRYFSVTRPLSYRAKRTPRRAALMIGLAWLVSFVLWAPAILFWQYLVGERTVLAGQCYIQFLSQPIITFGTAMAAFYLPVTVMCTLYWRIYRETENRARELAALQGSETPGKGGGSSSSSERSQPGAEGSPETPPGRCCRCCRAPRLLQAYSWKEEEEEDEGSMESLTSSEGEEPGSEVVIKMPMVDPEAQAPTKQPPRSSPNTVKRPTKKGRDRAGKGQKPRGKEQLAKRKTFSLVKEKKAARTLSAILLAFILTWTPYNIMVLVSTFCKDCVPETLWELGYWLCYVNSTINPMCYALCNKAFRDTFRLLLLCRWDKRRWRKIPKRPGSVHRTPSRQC
# CHO-K1 Ca ag = counter-screen for M1 agonists: effect in parental CHO-K1 cells; Fluo-8 calcium fluorescence; scaled to maximal ATP response, vehicle zero; activation, % at 3 µM; hit rate 0.48% among 360,000; in the data active = activation above about 15%;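 also: untransfected CHO-K1 host cells lacking M1 receptor as counterscreen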
# M1 PAM = positive allosteric modulators of human M1 muscarinic receptor; P11229; CHO-K1 hM1, Fluo-8 calcium fluorescence, ACh EC20; 0% = ACh EC20, 100% = maximal ACh; activation, % at 3 µM; hit rate 0.088% among 360,000; in the data active = activation above about 19%, passing the limit was not always enough
# M1 PAM parental = counter-screen for M1 PAMs: effect in parental CHO-K1 cells; ATP EC20, Fluo-8 calcium fluorescence; 0% at ATP EC20, 100% at ATP max; activation, % at 3 µM; hit rate 0.02% among 360,000;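 active = activation above the run cutoff, the mean activation of all test compounds plus 3 SD, cut at about 40% in these data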;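 also: peak over basal fluorescence ratio in a 140 s read after ATP addition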
# CHRM1 antagonist = blocks human M1 muscarinic receptor | P11229 | CHO-K1 hM1, Fluo-8 calcium fluorescence, ACh EC80 antagonist | inhibition, % at 3 µM | hit rate 1.3% among 360,000;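 active = percent inhibition above its own plate's cutoff, namely the mean of that plate's compound wells plus 3 SD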;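 also: peak over basal fluorescence ratio during 140 s after agonist addition; 0% = ACh EC80 plus DMSO and 100% = DMSO alone without agonist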
# CHO-K1 Ca antag = nonselective inhibitor or artifact in parental CHO-K1 cells | hit rate 0.6% among 360,000 | AID 602250 | inhibition, % at 3 µM | ATP-induced calcium, Fluo-8 fluorescence;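 active = inhibition above a per-plate cutoff, the plate's mean sample inhibition plus 3 SD, cut at about 24% in these data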;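 also: 0% = DMSO plus EC80 ATP and 100% = DMSO alone without ATP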
# Starred values were filed as active, the others as inactive; x = no result given. This is a sample that favours compounds with a hit; in the whole collection about 2.3% have one here.
SMILES,M1 ag,CHO-K1 Ca ag,M1 PAM,M1 PAM parental,CHRM1 antagonist,CHO-K1 Ca antag
CC1CCCN(CC(=O)N2c3ccccc3Sc3ccccc32)C1 (centres undefined),-6,2,-23,10,81*,-14
CCCCC(O)(CCN1CCOCC1)c1ccc(Cl)cc1 (centres undefined),-8,0,-21,10,87*,-10
CN1CCN(S(=O)(=O)c2cccc(C#N)c2)C(c2ccccc2)C1 (centres undefined),-4,1,5,19,-9,-18
CC(Sc1nc(N)cc(=O)[nH]1)C(=O)Nc1sc2c(c1C#N)CCCC2 (centres undefined),-6,1,-17,-16,24,30*
CC(=O)N1c2ccccc2S(=O)(=O)c2c1ccc1ccccc21,-3,1,4,10,-3,-13
CCCc1cc(=O)[nH]c(SCC(=O)N2c3ccccc3NC(=O)C2(C)C)n1,2,0,16,1,-10,-1
CCc1nn2cc(C(=O)c3cc(Cl)ccc3O)cnc2c1-c1ccc(F)cc1,-6,1,-7,15,43*,-11
COC(=O)c1ccccc1OCCN1CCCCCC1,-9,0,-5,-9,-4,7
CCN=C(NCC)SC1CC(=O)N(c2ccc(F)cc2)C1=O (centres undefined),0,6,-18,5,35*,14
COc1ccccc1C(=O)NNC(=S)NC(=O)c1sc2ccccc2c1Cl,22*,12,-5,16,0,-3
COc1ccc(CCNC(=O)c2cc(-c3ccncc3)nc3c(Cl)cccc23)cc1OC,-3,5,-12,-15,38*,-4
O=C(NCCN1C(=O)S/C(=C\c2ccc(OC(F)F)cc2)C1=O)[C@@H]1CCCN1C(=O)c1cccs1,-11,21*,-5,1,1,9
OCC1CCCN(c2nc(CN3CCCCC3)nc3scc(-c4ccccc4)c23)C1 (centres undefined),-10,1,-4,21,2,-4
Cc1ccc(S(=O)(=O)N2C[C@H]3[C@H]4C(=O)N(c5ccccc5)C(=O)[C@H]4C[C@H](OC(=O)NC4CCCC4)[C@@]3(O)C2)cc1,-2,0,4,17,-7,-2
O=S(=O)(Nc1ccc(F)cc1)c1ccc(S(=O)(=O)N2CCOCC2)cc1,24*,34*,-6,-4,10,8
Cc1ccccc1C[n+]1cccc2ccccc21,-13,0,-7,0,8,-5
Cc1c(NC(=O)c2ccccc2NS(=O)(=O)c2ccc(F)cc2)c(=O)n(-c2ccccc2)n1C,-6,0,2,-14,0,21
CN1/C(=C/C=C(C#N)C#N)C(C)(C)c2ccccc21,0,1,9,17,-10,-17
CN(C)CCNc1ncnc2oc(-c3ccccc3)c(-c3ccccc3)c12,-7,16*,-7,9,10,8
CN1OC[C@@H]2CN(Cc3cc(Cl)cc(Cl)c3)[C@H](c3cccc(Br)c3)C[C@@H]21,-4,0,-3,-5,-2,-4
Cc1ccccc1NC(=O)NNC(=O)COc1ccc2ccccc2c1,0,2,13,8,-15,-13
CC(=O)Nc1cccc(-c2ccnc3c2CC(C)(C(=O)NCc2ccc(N(C)C)cc2)O3)c1 (centres undefined),2,0,8,-10,0,10
CCOC(=O)c1[nH]c(=S)[nH]c1C,-1,1,9,10,-21,-10
O=C(c1ccco1)N1CCN(C(c2ccccc2Cl)c2nnnn2Cc2ccco2)CC1 (centres undefined),2,4,-16,-9,29*,18
O=c1[nH]c2ccccc2n1CCCN1CCCCC1,21*,0,-15,15,10,-15
SMILES,M1 ag,CHO-K1 Ca ag,M1 PAM,M1 PAM parental,CHRM1 antagonist,CHO-K1 Ca antag
Cc1cc(C)cc(OCC(O)CN2CCC(CN3C(=O)c4cccc5cccc(c45)C3=O)CC2)c1 (centres undefined),2,8,-20,-4,48*,4
COc1cc(CCNC2=CC(=O)c3ncccc3C2=O)ccc1O,-2,3,5,21,-8,-10
COc1ccccc1N1C(=O)C2C(C(=O)c3ccccc3)=NN(c3ccc(Br)cc3)C2C1=O (centres undefined),-1,31*,10,-1,-6,30*
COCCNC(=O)Cc1ccc(F)cc1,-6,0,13,19,-13,-12
Cc1cccc(C(=O)NC(=S)NNC(=O)c2ccccc2Cl)c1,91*,71*,-25,-4,27,3
COc1ccc(S(=O)(=O)N2CCC3CC2c2cc(-c4ccc5c(c4)OCO5)ccc23)cc1 (centres undefined),-2,0,-3,-4,18,16
Cc1c(CCOC(=O)c2ccccc2)sc[n+]1Cc1ccccc1,-9,-1,-22,-15,98*,26*
Cc1ccc(-c2[nH]ncc2C(=O)c2ccc(Br)cc2)c(O)c1,-1,3,11,4,-11,-1
CC(C)Cc1nc(NCCN2CCOCC2)c(C#N)c2c1COC(C)(C)C2,-6,0,-1,0,-3,-4
Cc1cc(Nc2ccccc2F)n2nc(C)nc2n1,1,0,13,-3,-6,-1
N#CNC(=Nc1ccccc1)SCc1ccc(C(=O)O)cc1,-1,0,7,-10,0,13
CCc1ccc(C2=NN(C(=O)CCC(=O)O)C(c3cccs3)C2)cc1 (centres undefined),-3,0,10,12,-11,1
CC(C)(C)c1cc(=O)[nH]c(SCc2ccccc2Cl)n1,-9,0,4,-1,-6,-8
CC(C)CN(C(=O)CSc1nc2ccccc2o1)c1c(N)n(Cc2ccccc2)c(=O)[nH]c1=O,-3,0,6,16,-7,-7
O=C(CN1CCc2ccccc21)Nc1ccc2c(c1)OCCCO2,-3,1,3,-14,4,2
COC(=O)c1ccccc1NC(=O)CSc1nc(N)cc(N)n1,2,0,6,1,2,26*
Cn1c(=O)c2c(nc(NCc3ccco3)n2C)n(C)c1=O,-6,0,3,-3,-9,6
Cc1ccc(N2C(=O)CSC23C(=O)Nc2ccccc23)cc1 (centres undefined),-5,0,-19,11,41*,-3
CC1CCCN(S(=O)(=O)c2ccc(C(=O)Nc3nnc(C4CC4)o3)cc2)C1 (centres undefined),-2,5,3,-12,1,25*
